# HTT aggregate = mutant huntingtin aggregation inhibition; PC12 HttQ103-GFP aggregates, Acumen cytometry, 40 h; Potency, µM (doses to about 46.1 µM), without a hit: top-dose activity change, negative = inhibition, usual class: inhibitors; actives 1.1% (n = 220,000); AID 1688; note: potency is the fitted concentration of half-maximal effect; % is set by controls: 0 for no effect and ±100 for the full control effect; nearly all actives have a fitted effect of over 60% in size
#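 Multiplexed with ATP-based cell death, this channel scores GFP aggregates in PC12 cells expressing inducible HTTex1-Q103-GFP. Induction used 100 nM tebufenozide; compounds were tested in concentration series.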
# Coupling enz = counter-screen for Giardia aldolase inhibitors: coupling enzyme system | coupling enzyme system counterscreen, AmpLite Red fluorescence | AID 2472 | activity change, negative = inhibition, % at 58.2 µM, hits read low | actives 0.67% (n = 290,000); in the data active = activity change below about -30%; note: % is set by controls: 0 for no effect and ±100 for the full control effect
#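 Counterscreen of the coupled detection system alone, without aldolase: glyceraldehyde-3-phosphate coupling enzymes plus AmpLite Red readout. Compounds at 57.5 uM final, 10 min RT preincubation, 20 min RT reaction, fluorescence 525/598 nm.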
# JMJD2E inh = inhibitors of human JMJD2E histone demethylase | AID 2147 | JMJD2E catalytic domain, FDH-coupled NADH fluorescence (FDH is formaldehyde dehydrogenase) | actives 1.6% (n = 230,000) | Potency, µM (top dose mostly 57.1 µM), without a hit: at the highest dose activity change, negative = inhibition, most hits filed as inhibitors; active = well fitted inhibition curve with a large enough effect, not every such curve was filed as active; inconclusive = small, poorly fitted or top-dose-only effect, or another doubt; inactive = no such curve, though single readings can be large or run the other way;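 note: potency is the fitted concentration of half-maximal effect; 0% = wells with enzyme and -100% = buffer wells without enzyme; nearly all actives have a fitted effect of over 50% in size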
# Target sequence (B2RXH2 1-337 limits assumed): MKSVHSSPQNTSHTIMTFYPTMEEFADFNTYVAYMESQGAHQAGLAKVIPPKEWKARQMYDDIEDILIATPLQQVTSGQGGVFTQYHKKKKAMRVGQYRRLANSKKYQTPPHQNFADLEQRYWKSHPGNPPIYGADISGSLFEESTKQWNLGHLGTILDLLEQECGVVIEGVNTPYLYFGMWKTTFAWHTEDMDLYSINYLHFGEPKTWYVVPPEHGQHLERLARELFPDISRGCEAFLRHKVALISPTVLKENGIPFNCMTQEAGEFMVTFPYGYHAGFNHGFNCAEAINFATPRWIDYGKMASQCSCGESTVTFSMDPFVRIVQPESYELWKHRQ
# TRb-SRC2 inh = disrupts binding of human TR beta to SRC2; P10828; TRbeta-SRC2 peptide binding, fluorescence polarization; receptor liganded with 1 µM T3; actives 0.065% (n = 280,000); Potency, µM (highest dose often 106 µM), for inactives: at the top dose activity change, negative = inhibition, actives largely listed as inhibitors; AID 1469;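 note: potency is the fitted concentration of half-maximal effect; plate controls were bound peptide for no effect and peptide without receptor for full effect; nearly all actives have a fitted effect of over 50% in size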
#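 Decrease in fluorescence polarization of 20 nM Texas Red SRC2 coactivator peptide flagged inhibition of its binding to 0.6 uM TRb LBD; 1 uM T3 included, incubation 5 hr, ex 555/em 632 nm.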
# TexasRed fluor = Texas Red fluorescence interference in TRb-SRC2 counter-screen. TRb/SRC2 Texas Red total fluorescence interference. Potency, µM (series often up to 106 µM), inactives show at the top dose fluorescence change, negative = quenching. actives 0.29% (n = 280,000); active = well fitted curve in either direction with a large enough effect; inconclusive = small, poorly fitted or top-dose-only effect; note: potency is the fitted concentration of half-maximal effect; % is set by controls: 0 for no effect and ±100 for the full control effect
#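 Human TRb ligand-binding domain at 0.6 uM with 20 nM Texas Red SRC2 peptide in Tris buffer containing 1 uM T3 and 5% DMSO, incubated with compound 5 h at ambient temperature. Total fluorescence (555/632 nm) calculated as parallel + 2 × perpendicular.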
# HTT cytoprotect = Huntington cell model cytoprotection by ATP luminescence; actives 0.14% (n = 230,000); Potency, µM (series often up to 56.4 µM), without a hit: cytoprotection (ATP increase), usual class: activators; AID 1471; PC12 HTT-Q103 induced, cytoprotection, ATP luminescence, 40 h; note: potency is the fitted concentration of half-maximal effect; % of control where 0% means no effect; nearly all actives have a fitted effect of over 45% in size
#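 Cells were plated at 1500 per well in phenol red-free DMEM with 5% equine and 5% calf serum. Tebufenozide (100 nM final) and compounds were added, then ATPlite reagent, and luminescence was read.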
# Active calls of the source: *; ? = inconclusive; . = no result given; [ ] = dose if it differs, or a comment. Most compounds without a hit are left out; they make up all but 2% or so of the library. Unless noted, calls come from the whole dose curve; as a rule, active = well fitted curve in the direction sought with a large enough effect; inconclusive = small, poorly fitted or top-dose-only effect, or another doubt; inactive = no such curve, though single readings can be large; an effect the other way counts as inactive or inconclusive.
SMILES,HTT aggregate,Coupling enz,JMJD2E inh,TRb-SRC2 inh,TexasRed fluor,HTT cytoprotect
Nc1c(C(=O)NCCN2CCOCC2)c2nc3ccccc3nc2n1Cc1ccccc1,5%[9.22 µM],-4,?,-6%,-1%,-11%[10 µM]
O=c1c2ccccc2nc(/C=C/c2ccccc2)n1-c1ccc(O)cc1,.,-2,.,.,.,.
Cc1cc(C=C2C(=O)NC(=O)NC2=O)c(C)n1-c1ccc2c(c1)OCO2,-10%,-2,-14%,1%,3%,40%[10 µM]
COc1cc(OC)nc(NC(=O)NS(=O)(=O)c2ncccc2C(F)(F)F)n1,.,.,.,8%[201 µM],-1%[201 µM],.
CCS(=O)(=O)c1cccnc1S(=O)(=O)NC(=O)Nc1nc(OC)cc(OC)n1,.,.,.,0%[201 µM],-4%[201 µM],.
CCC(C)NC(=O)c1c(N)n(CC2CCCO2)c2nc3ccccc3nc12 (stereo not drawn),-9%,-40*,?,?,0%,-23%
CCCCn1c(NS(=O)(=O)c2ccccc2)c(C(=O)OCC)c2nc3ccccc3nc21,15%,0,?,-17%,?,.
CC(C)CCNC(=O)c1c(N)n(CC2CCCO2)c2nc3ccccc3nc12 (stereo not drawn),16%[9.22 µM],-42*,?,?,-4%,7%[0.074 µM]
O=C1NC(=O)N(c2ccccc2)C(=O)/C1=C\C=C\c1ccccc1,2%[9.22 µM],-2,4µM*,4%,-4%,-30%[10 µM]
O=C1NC(=O)C(=Cc2ccc(-c3ccccc3[N+](=O)[O-])o2)C(=O)N1,-14%[9.22 µM],1,20µM*,4%,-7%,-4%[10 µM]
O=C1NC(=O)C(=O)C(=O)N1,.,-60*,?,-29%,-13%,.
CCCN(CC)CC1COC2(CCC(C(C)(C)C)CC2)O1 (stereo not drawn),.,.,.,2%[201 µM],0%[201 µM],.
CCNS(=O)(=O)C(F)(F)C(F)(F)C(F)(F)C(F)(F)C(F)(F)C(F)(F)C(F)(F)C(F)(F)F,.,.,.,-1%[201 µM],-2%[201 µM],.
CC1(C)CON(Cc2ccccc2Cl)C1=O,.,.,.,-8%[201 µM],-15%[201 µM],.
Cc1cc(C=C2C(=O)NC(=S)NC2=O)c(C)n1-c1ccc2c(c1)OCO2,-2%,-1,7%,-9%,28184µM*[quencher],16%[10 µM]
CC(C)c1cc2c(c(O)c1O)[C@@]1(C(=O)O)CCCC(C)(C)[C@@H]1CC2,.,-43*,.,-5%,-1%,.
O=c1c2ccccc2nc(/C=C/c2cccnc2)n1Cc1ccccc1,3%[9.22 µM],0,7.9µM*,-6%,-1%,15%[10 µM]
CCCCn1c(NC(=O)c2ccc(Br)o2)c(C(=O)OCC)c2nc3ccccc3nc21,?,-44*,?,-7%,-2%,.
Brc1c(NC2=NCCN2)ccc2nccnc12,2%,-21,20µM*,9%,1%,?
Cc1ccc(-c2cc(-c3ccc(C)cc3)[n+](C)o2)cc1,3.2µM*,0,?,3%,-1%,.
CCOP(=O)(OCC)SCSCC,.,.,.,-1%[201 µM],0%[201 µM],.
O=C(O)Cc1cnc[nH]1,.,.,14µM*,-4%,-1%,-21%
CCOP(=O)(NC(C)C)Oc1ccc(S(C)=O)c(C)c1 (stereo not drawn),.,.,.,0%[201 µM],1%[201 µM],.
NCC(O)c1cc(O)c(O)cc1F (stereo not drawn),.,.,14µM*,1%,3%,.
COP(=O)(OC)OC(Br)C(Cl)(Cl)Br (stereo not drawn),.,.,.,-4%[201 µM],-10%[201 µM],.
CC(C)c1cc2c(c(O)c1O)[C@]1(C(=O)O)CCCC(C)(C)C1CC2 (stereo partly drawn),.,-15,13µM*,3%,-2%,-45%
O=C(Nc1ccc(Oc2ccc(Cl)cc2)c(Cl)c1)c1cc(I)cc(I)c1O,13µM*,-9,.,14%,-22%,-54%
C/C=C(\C)C(=O)O[C@H]1C[C@@H](OC(C)=O)[C@@]2(C(=O)OC)CO[C@H]3[C@@H](O)[C@@](C)([C@]45O[C@@]4(C)[C@H]4C[C@@H]5O[C@@H]5OC=C[C@@]54O)[C@H]4[C@]1(CO[C@]4(O)C(=O)OC)[C@@H]32,.,.,.,-2%[201 µM],-3%[201 µM],.

# From PubChem
